Experimental data as given in PubChem BioAssay AID488815 (Broad Institute, 2010).
Entries with a potency or affinity are not part of this list. Records with an inconclusive call do not appear. Calls of active or inactive are those of the source. The rule behind the calls is not given here.

Target: CAAX prenyl protease 1 (Saccharomyces cerevisiae (strain ATCC 204508 / S288c)) (UniProt P47154)
Assay: Ste24 protease inhibitors, dose response, biochemical, S. cerevisiae, plate reader, cherry-pick (AID 488815)
Details: yeast Ste24 protease activity; series mostly up to 10 µM

Sequence of CAAX prenyl protease 1 (Saccharomyces cerevisiae (strain ATCC 204508 / S288c)) (P47154 whole entry, looked up): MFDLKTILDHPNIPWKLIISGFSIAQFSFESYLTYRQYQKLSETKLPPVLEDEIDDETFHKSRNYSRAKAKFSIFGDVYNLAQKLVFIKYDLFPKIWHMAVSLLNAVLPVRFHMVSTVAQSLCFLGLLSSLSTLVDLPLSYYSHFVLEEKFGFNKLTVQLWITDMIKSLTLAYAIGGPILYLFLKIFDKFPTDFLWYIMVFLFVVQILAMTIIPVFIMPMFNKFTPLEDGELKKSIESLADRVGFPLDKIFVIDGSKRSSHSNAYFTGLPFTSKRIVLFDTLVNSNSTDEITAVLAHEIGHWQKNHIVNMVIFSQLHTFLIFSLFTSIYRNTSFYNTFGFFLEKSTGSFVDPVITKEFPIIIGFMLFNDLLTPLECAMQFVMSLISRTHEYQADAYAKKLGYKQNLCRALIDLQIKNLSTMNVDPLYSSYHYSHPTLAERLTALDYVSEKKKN

Which outcome does the source give for `C/C(CC(=O)NCc1ccco1)=N\NC(=O)c1ccc([N+](=O)[O-])cc1Cl` here?
Its outcome is “inactive”.

How did the outcome turn out when `Cc1ccccc1OC(C)C(=O)N1CCC(Cc2ccccc2)CC1` (configuration not stated) was run?
The outcome was “inactive”.

Which outcome does the source give for `Cc1cccc2sc(N(CCN(C)C)C(=O)c3ccc4ccccc4c3)nc12` here?
The outcome was “inactive”.

How did the outcome turn out when `Cc1ccc2nc(N(CCN(C)C)C(=O)c3ccc4ccccc4c3)sc2c1` was run?
The outcome was “inactive”.

`COc1cc(-c2nc3ccccn3c2/N=C/c2cccc(OC)c2O)ccc1O` was tested. Which outcome did it give?
Its outcome is “inactive”.

How did the outcome turn out when `Cc1ccc(OCCN2C(=O)C(=O)c3cc(C)ccc32)cc1` was run?
Its outcome is “inactive”.

For `CCSCCOC(=O)C1=C(C)NC(=O)NC1c1ccccc1` (configuration not stated), which outcome is on record?
Its outcome is “inactive”.

`O=C(Nc1ccc(S(=O)(=O)Nc2ccccc2)cc1)C1COc2ccccc2O1` (configuration not stated) was tested. Which outcome did it give?
The outcome was “inactive”.

With `O=C1CN(C(=O)NCC(=O)N2CCCC2)c2ccccc2N1` as the compound, how does the outcome read?
The outcome was “inactive”.

How did the outcome turn out when `CC(Cc1cccs1)NC(=O)Nc1ccc([N+](=O)[O-])cc1` (configuration not stated) was run?
Its outcome is “inactive”.

Which outcome does the source give for `COc1cccc2sc3ccc(C#CC4(O)CCCCC4)cc3c(=O)c12` here?
Its outcome is “inactive”.

Which outcome does the source give for `CC(=O)c1c(O)cc(O)c(C(C)=O)c1O` here?
The outcome was “inactive”.

`CC(C)C(=O)Nc1cccc(NC(=S)NC(=O)C(c2ccccc2)c2ccccc2)c1` was tested. Which outcome did it give?
The outcome was “inactive”.

For `O=C(Nc1ccccc1-c1nc2ccccc2[nH]1)c1ccc(N2C(=O)CCC2=O)cc1`, which outcome is on record?
The outcome was “inactive”.

`O=C(c1cnc2n(c1=O)CCS2)N1CCN(C(c2ccccc2)c2ccc(Cl)cc2)CC1` (configuration not stated) was tested. Which outcome did it give?
Its outcome is “inactive”.

With `Cc1cccc(N2CCc3c2nc2ccc(Br)cc2c3N)c1` as the compound, how does the outcome read?
Its outcome is “inactive”.

For `c1ccc(CNc2nc(N3CCN(Cc4ccccc4)CC3)nc3ccccc23)cc1`, which outcome is on record?
The outcome was “inactive”.

How did the outcome turn out when `Cc1cc(C)n2nc(CC(=O)NNC(=O)c3ccc(N(C)C)cc3)nc2n1` was run?
Its outcome is “inactive”.

How did the outcome turn out when `O=C(CC1(O)C(=O)N(C/C=C/c2ccccc2)c2ccccc21)c1ccccn1` (configuration not stated) was run?
Its outcome is “inactive”.

For `O=C1CN(S(=O)(=O)c2ccc([N+](=O)[O-])cc2)CC(=O)N1`, which outcome is on record?
Its outcome is “inactive”.

Which outcome does the source give for `O=C(CN1CCC(NC(=O)c2ccc(Br)cc2)CC1)NCc1cccs1` here?
The outcome was “inactive”.

How did the outcome turn out when `CCCCn1c(=O)[nH]c(=O)c2c1nc(-c1ccc(OC)c(Br)c1)n2CC(C)C` was run?
The outcome was “inactive”.
